According to the supplement of paper PMC12669032:

Columns and labels:
Assay in all cases: growth AUC relative to DMSO control (median of replicates) (fraction); higher = more growth (less inhibition), active = hit call of the paper
Details in all cases: 20 µM; 24 h;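 active = AUC reduced over 20% with Padj below 0.05 in at least 2 of 3 replicates; inactive = otherwise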
Akkermansia muciniphila = test system: Akkermansia muciniphila
Method in brief: (§1)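 Hourly OD600 readings over 24 h tracked anaerobic gut bacterial monocultures grown at 37 °C in mGAM from OD600 0.05 with 20 µM compound (1% DMSO). After the minimum OD was set to 0, area under the growth curve was normalised to the plate median of solvent-only wells, or to row and column medians on the industrial chemical plate. Values are medians of three biological replicates grown on separate days.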

Bacteroides caccae = test system: Bacteroides caccae
Method in brief: as §1

Bacteroides clarus = test system: Bacteroides clarus
Method in brief: as §1

Bacteroides dorei = test system: Bacteroides dorei
Method in brief: as §1

Bacteroides stercoris = test system: Bacteroides stercoris
Method in brief: as §1

[1] = test system: Bacteroides thetaiotaomicron
Method in brief: as §1

Bacteroides uniformis = test system: Bacteroides uniformis
Method in brief: as §1

[2] = test system: Bifidobacterium longum subsp. longum
Method in brief: as §1

Clostridium difficile = test system: Clostridium difficile
Method in brief: as §1

Collinsella aerofaciens = test system: Collinsella aerofaciens
Method in brief: as §1

Coprococcus comes = test system: Coprococcus comes
Method in brief: as §1

Escherichia coli ED1a = test system: Escherichia coli ED1a
Method in brief: as §1

Escherichia coli IAI1 = test system: Escherichia coli IAI1
Method in brief: as §1

Eubacterium rectale = test system: Eubacterium rectale
Method in brief: as §1

[3] = test system: Fusobacterium nucleatum subsp. animalis
Method in brief: as §1

Lactobacillus gasseri = test system: Lactobacillus gasseri
Method in brief: as §1

Lactobacillus paracasei = test system: Lactobacillus paracasei
Method in brief: as §1

Odoribacter splanchnicus = test system: Odoribacter splanchnicus
Method in brief: as §1

[4] = test system: Parabacteroides distasonis
Method in brief: as §1

Parabacteroides merdae = test system: Parabacteroides merdae
Method in brief: as §1

Measured: growth AUC

CCc1cccc(CC)c1N(COC)C(=O)CS(=O)(=O)[O-].[Na+]
inactive: Akkermansia muciniphila 1.02 | Bacteroides caccae 0.953 | Bacteroides clarus 1.01 | Bacteroides dorei 0.989 | Bacteroides stercoris 1.07 | [1] 0.876 | Bacteroides uniformis 0.996 | [2] 1.04 | Clostridium difficile 1.07 | Collinsella aerofaciens 0.966 | Coprococcus comes 0.971 | Escherichia coli ED1a 0.979 | Escherichia coli IAI1 0.987 | Eubacterium rectale 1.02 | [3] 1.07 | Lactobacillus gasseri 1.05 | Lactobacillus paracasei 1.02 | Odoribacter splanchnicus 1.01 | [4] 1 | Parabacteroides merdae 1.01

COC(=O)c1ccc(C)cc1C1=NC(C)(C(C)C)C(=O)N1 (racemic)
inactive: Akkermansia muciniphila 1.03 | Bacteroides caccae 1.01 | Bacteroides clarus 0.971 | Bacteroides dorei 0.975 | Bacteroides stercoris 0.863 | [1] 0.976 | Bacteroides uniformis 1 | [2] 1 | Clostridium difficile 0.972 | Collinsella aerofaciens 0.957 | Coprococcus comes 0.993 | Escherichia coli ED1a 0.969 | Escherichia coli IAI1 0.97 | Eubacterium rectale 1.03 | [3] 0.916 | Lactobacillus gasseri 0.931 | Lactobacillus paracasei 0.959 | Odoribacter splanchnicus 1.07 | [4] 1.03 | Parabacteroides merdae 0.976

CCOC(=O)[C@@H](C)Oc1ccc(Oc2nc3ccc(Cl)cc3o2)cc1
inactive: Akkermansia muciniphila 0.975 | Bacteroides caccae 0.971 | Bacteroides clarus 0.966 | Bacteroides dorei 0.983 | Bacteroides stercoris 1.03 | [1] 1.01 | Bacteroides uniformis 0.929 | [2] 1 | Clostridium difficile 1.03 | Collinsella aerofaciens 1.02 | Coprococcus comes 1.01 | Escherichia coli ED1a 1.03 | Escherichia coli IAI1 1 | Eubacterium rectale 0.876 | [3] 1.02 | Lactobacillus gasseri 0.991 | Lactobacillus paracasei 1.03 | Odoribacter splanchnicus 1.09 | [4] 0.999 | Parabacteroides merdae 0.971

CNC(=O)/C(=N/OC)c1ccccc1COc1cc(C)ccc1C
inactive: Akkermansia muciniphila 0.923 | Bacteroides caccae 1 | Bacteroides clarus 0.94 | Bacteroides dorei 1.01 | Bacteroides stercoris 1.01 | [1] 0.946 | Bacteroides uniformis 0.962 | [2] 0.972 | Clostridium difficile 0.987 | Collinsella aerofaciens 0.968 | Coprococcus comes 0.974 | Escherichia coli ED1a 1.01 | Escherichia coli IAI1 1 | Eubacterium rectale 0.92 | [3] 0.931 | Lactobacillus gasseri 1.01 | Lactobacillus paracasei 1.01 | Odoribacter splanchnicus 0.981 | [4] 0.92 | Parabacteroides merdae 0.926

CCOc1ccc(NC(=O)OC(C)C)cc1OCC
inactive: Akkermansia muciniphila 1.08 | Bacteroides caccae 0.95 | Bacteroides clarus 1.02 | Bacteroides dorei 0.928 | Bacteroides stercoris 1.2 | [1] 0.844 | Bacteroides uniformis 0.938 | [2] 1.05 | Clostridium difficile 0.971 | Collinsella aerofaciens 0.974 | Coprococcus comes 0.942 | Escherichia coli ED1a 1.01 | Escherichia coli IAI1 1.04 | Eubacterium rectale 1.21 | [3] 1.09 | Lactobacillus gasseri 0.99 | Lactobacillus paracasei 0.835 | [4] 0.989 | Parabacteroides merdae 0.998
active: Odoribacter splanchnicus 0.722

CCC(C)Nc1nc(N)nc(Cl)n1 (stereo not given)
inactive: Akkermansia muciniphila 1.09 | Bacteroides caccae 0.906 | Bacteroides clarus 0.995 | Bacteroides dorei 1.02 | Bacteroides stercoris 1.16 | [1] 1.01 | Bacteroides uniformis 0.949 | [2] 1.03 | Clostridium difficile 0.974 | Collinsella aerofaciens 1.01 | Coprococcus comes 0.981 | Escherichia coli ED1a 1 | Escherichia coli IAI1 1.01 | Eubacterium rectale 1.05 | [3] 1.03 | Lactobacillus gasseri 0.996 | Lactobacillus paracasei 1.02 | Odoribacter splanchnicus 0.976 | [4] 1.01 | Parabacteroides merdae 1.03

C[C@@]1(c2ccccc2)NC(=O)N(Nc2ccccc2)C1=O
inactive: Akkermansia muciniphila 0.931 | Bacteroides caccae 1.04 | Bacteroides clarus 0.973 | Bacteroides dorei 1 | Bacteroides stercoris 0.965 | [1] 0.992 | Bacteroides uniformis 1.01 | [2] 0.96 | Clostridium difficile 1 | Collinsella aerofaciens 1.02 | Coprococcus comes 1.03 | Escherichia coli ED1a 1.02 | Escherichia coli IAI1 1.01 | Eubacterium rectale 0.948 | [3] 1 | Lactobacillus gasseri 1.05 | Lactobacillus paracasei 0.955 | Odoribacter splanchnicus 0.993 | [4] 1.02 | Parabacteroides merdae 0.996

CC(C)(C)C(=O)C(Oc1ccc(Cl)cc1)n1ccnc1 (stereo not given)
inactive: Akkermansia muciniphila 1.07 | Bacteroides caccae 0.971 | Bacteroides clarus 0.987 | Bacteroides dorei 0.98 | Bacteroides stercoris 1.04 | [1] 0.944 | Bacteroides uniformis 0.984 | [2] 1.01 | Clostridium difficile 0.962 | Collinsella aerofaciens 0.94 | Escherichia coli ED1a 1.03 | Escherichia coli IAI1 0.994 | [3] 1.02 | Lactobacillus gasseri 0.918 | Lactobacillus paracasei 0.971 | Odoribacter splanchnicus 0.994 | [4] 0.938 | Parabacteroides merdae 0.96
active: Coprococcus comes 0.629 | Eubacterium rectale 0.414
